Screening results as filed in PubChem BioAssay.
Shown are actives, neighbours in structure and some others; about 1.1% of the full set was active somewhere.
RXFP1 agonist = activates the human relaxin receptor RXFP1. Q9HBX9. HEK293T-RXFP1 cAMP TR-FRET, 30 min; response scale: percent of porcine relaxin response, buffer zero. Potency, µM (top dose mostly 57.5 µM), without a hit: at the highest dose activation, actives largely listed as activators. actives 0.3% (n = 370,000); further: potency means the concentration at half of the fitted maximal effect; on the % scale 0 is the no-effect control and ±100 the full control effect; nearly all actives have a fitted effect of over 60% in size
Target sequence (Q9HBX9 whole entry, looked up): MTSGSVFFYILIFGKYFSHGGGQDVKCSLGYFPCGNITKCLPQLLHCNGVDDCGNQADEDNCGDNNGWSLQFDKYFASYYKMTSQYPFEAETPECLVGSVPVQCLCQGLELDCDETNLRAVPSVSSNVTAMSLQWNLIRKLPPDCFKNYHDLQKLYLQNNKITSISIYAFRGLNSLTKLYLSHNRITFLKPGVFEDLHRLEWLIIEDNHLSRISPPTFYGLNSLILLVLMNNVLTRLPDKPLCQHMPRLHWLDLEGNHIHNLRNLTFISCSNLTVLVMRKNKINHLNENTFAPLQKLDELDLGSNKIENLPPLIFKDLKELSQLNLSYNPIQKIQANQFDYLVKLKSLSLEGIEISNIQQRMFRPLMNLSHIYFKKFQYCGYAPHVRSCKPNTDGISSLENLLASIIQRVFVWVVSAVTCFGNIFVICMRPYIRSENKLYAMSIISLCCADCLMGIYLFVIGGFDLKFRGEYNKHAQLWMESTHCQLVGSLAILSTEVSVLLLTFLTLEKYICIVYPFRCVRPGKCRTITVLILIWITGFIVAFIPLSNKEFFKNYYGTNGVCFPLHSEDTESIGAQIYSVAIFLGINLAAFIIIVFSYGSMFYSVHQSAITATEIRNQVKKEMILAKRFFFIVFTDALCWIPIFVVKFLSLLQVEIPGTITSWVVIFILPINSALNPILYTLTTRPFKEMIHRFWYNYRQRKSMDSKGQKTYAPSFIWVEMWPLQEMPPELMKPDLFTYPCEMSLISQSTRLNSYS
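cAMP rise read by TR-FRET after 30 min, 37C compound exposure (up to 58 uM) in RXFP1-transfected HEK293 cells with Ro 20174 present. EC50 from Hill-equation fits, with 29 nM porcine relaxin as 100% and buffer as basal.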
Integrin act MD = integrin-mediated muscular dystrophy alleviation activation; alpha7betagal myoblasts, beta-gal FDG fluorescence, 48 h; actives 0.064% (n = 350,000); Potency, µM (highest dose often 38.3 µM), inactives show top-dose activation, most hits filed as activators;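 further: potency means the concentration at half of the fitted maximal effect; 100% = response of the positive control SU9516; nearly all actives have a fitted effect of over 60% in size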
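alpha7betagal+/- myoblasts (passage 13, 250/well) treated 48 h at 37C with compounds at 1:260 dilution of DMSO stock. Lysed, then beta-galactosidase activity read as FDG fluorescence (ex 480/em 540) after 30 min, with pre-read for autofluorescence.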
RXFP1 antag = RXFP1 (human) relaxin receptor antagonism; Q9HBX9; HEK293-RXFP1, relaxin-stimulated cAMP HTRF, 30 min; hits give low values; activity change, negative = inhibition, % at 57.5 µM; actives 0.59% (n = 350,000); AID 1259400;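 active means activity change of -60% or lower, but not beyond a set lower limit; inconclusive means change between -60% and -40%, or beyond the set limit; inactive means change above -40%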; further: on the % scale 0 is the no-effect control and ±100 the full control effect
gsp ag = gsp mutant agonism | Potency, µM (top dose mostly 76.9 µM), for inactives: at the top dose activation (cAMP increase), usual class: activators | gsp mutant cells, cAMP HTRF, 30 min | AID 624287 | actives 0.13% (n = 340,000); active means well fitted activation curve with a large enough effect; inconclusive means small, poorly fitted or top-dose-only effect, or another doubt; inactive means no such curve, though single readings can be large or run the other way; cell line not stated here;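 further: phosphodiesterase inhibitor Ro 20-1724 added with compounds to block cAMP breakdown; potency means the concentration at half of the fitted maximal effect; nearly all actives have a fitted effect of over 60% in size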
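Cells in DMEM/10% FBS with G418 were pretreated with compounds in DMSO plus […] (300 uM stock) for 30 min at 37C. cAMP was measured by HTRF (cAMP-d2 plus anti-cAMP antibody-K) after 30 min at room temperature.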
gsp antag = gsp mutant antagonism; gsp-mutant cells, cAMP HTRF, 30 min; AID 624288; actives 0.4% (n = 340,000); Potency, µM (titrated, usually from 76.9 µM), inactives show top-dose activity change, negative = inhibition, hits mostly inhibitors; calls by dose curve; cell line not stated here;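 further: intracellular cAMP measured with PDE inhibitor Ro 20-1724 present during compound exposure; potency means the concentration at half of the fitted maximal effect; on the % scale 0 is the no-effect control and ±100 the full control effect; nearly all actives have a fitted effect of over 65% in size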
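HTRF cAMP read-out (cAMP-d2 plus anti-cAMP antibody-K in lysis buffer, 30 min RT). Before lysis, cells are exposed to compounds with […] for 30 min at 37C in DPBS containing Ca/Mg, BSA and Tween 20.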
S-ASM inh = blocks human secretory acid sphingomyelinase; actives 0.006% (n = 340,000); Potency, µM (top dose mostly 57.5 µM), for the others: at the highest dose activity change, negative = inhibition, actives largely listed as inhibitors; placental ASM, HMU-PC fluorogenic substrate, 60 min; P17405; further: potency means the concentration at half of the fitted maximal effect
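Steps: dispense placental human ASM, pin compound, wait 10 min at room temperature, add HMU-PC0 substrate at 9 uM final, incubate 60 min at 37 °C, add stop solution raising pH to 10, read fluorescence.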
* marks the source's active call; other numbers are inactive results; i = inactive; ? = inconclusive; / = no result shown; [ ] = another dose, or the depositor's remark. Unless noted, the call rests on the fitted dose curve; in most records, active means well fitted curve in the direction sought with a large enough effect; inconclusive means small, poorly fitted or top-dose-only effect, or another doubt; inactive means no such curve, though single readings can be large; an effect the other way counts as inactive or inconclusive.

SMILES	RXFP1 agonist	Integrin act MD	RXFP1 antag	gsp ag	gsp antag	S-ASM inh
Cc1n[nH]c(C)c1N1C(=O)c2cccc3c(N4CCCCCC4)ccc(c23)C1=O	3.6%	-20.3%	-65.4*	15.5%	?	-8.0%
COc1cccc(CNC(=O)CCCn2c(=S)[nH]c3cc4c(cc3c2=O)OCO4)c1	21.1%	-20.9%	-70.9*	?	10.5%	-2.5%
CCCN1C(=O)/C(=C/c2ccncc2)SC1=S	0.3%	-10.7%	0.8	-62.9%	-0.4%	-1.3%
Cc1ccc(C(=O)N2CCN(c3ccccc3)CC2)cc1S(=O)(=O)N1CCCC1	-0.4%	-34.6%	4.1	-39.8%	31.6µM*	0.9%
CC12CCC(=O)N1C(C(=O)N1CCN(S(=O)(=O)c3ccc(Br)cc3Cl)CC1)CS2 (centres undefined)	4.7%	41.3%	-66.2*	-18.1%[15.4 µM]	-0.8%	-8.8%
COc1ccc(CCn2c(O)cc3nn(-c4nc5ccccc5s4)c(=O)c-3c2C)cc1	-0.4%	12.2%	-70.3*	-11.2%[15.4 µM]	7.4%	-3.8%
Fc1ccc(-c2ccnn2-c2ccccc2)cc1	0.0%	4.47µM*	2.2	0.6%	7.7%	1.0%
CC1=CC2C(C(O)CC3(C)C2CC(C)C32OCOC23COCO3)C2(C)C/C(=C\O)C(=O)C=C12 (centres undefined)	/	-52.2%	-75.7*	-12.0%	?	-2.0%
CC1CCCCN1C(=O)c1cccc(NC2=C(Cl)C(=O)N(Cc3ccccc3)C2=O)c1 (centres undefined)	-0.3%	-51.5%	1.4	-5.3%	28.2µM*	-13.2%
N/C(=N\N=C\c1ccc(Cl)cc1)N/N=C/c1ccc(Cl)cc1	/	/	-32.3	/	/	/
O=C(NCc1ccccc1)c1cnc(N2CCCCC2)c2ccccc12	4.5%	/	-36.4	/	/	/
COc1cc(C(=O)NCc2nc3cccnc3n2Cc2ccc(C)cc2)cc(OC)c1OC	1.1%	/	2.4	/	/	/
O=C(Nc1ccc(NC(=O)c2ccco2)cc1)c1ccco1	-2.8%	-14.5%	-0.5	9.0%	-8.3%	2.0%
O=C(Nc1cc(Cl)ccc1O)c1snnc1-c1ccccc1	3.5%	-59.5%	-3.0	19.8%	22.4µM*	-13.6%
CCSc1ncc(Cl)c(C(=O)Nc2c(C(=O)c3ccc(C)c(F)c3)oc3ccccc23)n1	-0.9%	/	/	/	/	/
Nc1ccc(C(=O)N2CC3CC(CN(Cc4ccccc4)C3)C2)cc1	/	/	7.4	/	/	/
Cc1cc(C)c(Nc2cc(S(=O)(=O)O)c(N)c3c2C(=O)c2ccccc2C3=O)c(C)c1	-11.2%	-8.4%	-28.5	-16.3%	28.2µM*	9.1%
COc1cccc(N2CCN(C(=O)c3ccc(CS(=O)Cc4ccccc4Cl)o3)CC2)c1 (centres undefined)	-2.5%	-16.0%	-10.2	-68.0%	-14.8%	1.1%
CC(C)OCCCNC(=O)CN1C(=O)c2cccnc2Sc2ccccc21	2.5%	/	-6.1	/	/	/
COc1ccc2cc(C(=O)C3CCCN(C(=O)CCc4ccccn4)C3)ccc2c1 (centres undefined)	2.0%	-8.6%	-3.2	-12.3%[15.4 µM]	4.47µM*	17.5%
COc1ccc(-n2c(=S)[nH]c3cc(C(=O)NCc4cccnc4)ccc3c2=O)c(OC)c1	3.0%	7.3%	-71.1*	12.9%	-11.1%	-2.6%
O=C(NN=C1CCC(=NNC(=O)c2ccccn2)CC1)c1ccccn1	-0.4%	-10.3%	-12.8	31.5%[15.4 µM]	1.6%	8.7%
COc1ccc(C(=O)C2CCCN(C(=O)c3cc(C)nc(C)n3)C2)cc1OC (centres undefined)	3.3%	-19.6%	-5.4	4.3%	5.2%	1.7%
C=CCNC(=S)Nc1sc2c(c1C(=O)OCC)CC(C)(CC)OC2 (centres undefined)	7.2%	-1.5%	-36.3	-1.7%[15.4 µM]	7.94µM*	2.7%
CCC(=O)c1ccc(OC(=O)Cc2ccc(OC)cc2)cc1	-0.8%	9.4%	-113.2*	-49.8%	8.7%	-2.3%
SMILES	RXFP1 agonist	Integrin act MD	RXFP1 antag	gsp ag	gsp antag	S-ASM inh
O=C(Nc1nnc(S(=O)(=O)N2CCCC2)s1)c1cccc([N+](=O)[O-])c1	-1.0%	-8.6%	-21.1	?	50.1µM*	-2.0%
CC(C)(Oc1ccc(Cl)cc1)C(=O)OCCCOC(=O)C(C)(C)Oc1ccc(Cl)cc1	/	/	-22.6	/	/	/
O=[N+]([O-])c1cccc(-c2csc(N/N=C/c3cccc(O)c3)n2)c1	-0.3%	22.6%	-67.1*	2.3%[15.4 µM]	-14.7%	-6.8%
COC(=O)c1cc2sccc2n1CC(=O)Nc1ccc(C)cc1C	0.0%	/	4.0	/	/	/
CC1=NOC(=O)/C1=C\c1ccc(-c2cccc(Cl)c2)o1	0.6%	-41.7%	/	-9.2%	-1.0%	-7.7%
CCc1c(-c2ccccc2)nc2sc3c(c2c1N)CCCC3	0.3%	-8.9%	-31.8	6.1%[15.4 µM]	35.5µM*	-2.0%
CN1/C(=C\C(=O)c2ccco2)C(C)(C)c2ccccc21	0.4%	-44.5%	-85.5*	-9.2%	35.5µM*	206.4%
O=C(CCc1ccccc1)c1nnc(-c2ccccc2)o1	-4.5%	10µM*	-8.1	1.2%	-9.5%	-2.7%
CCOC(=O)c1c(NC(=O)CCC(=O)O)sc2c1CC(C)(C)OC2	-1.7%	-10.1%	-21.9	3.5%[15.4 µM]	-27.2%	4.1%
COc1ccc(-n2cc3c(-c4cccc(Br)c4)nnc(C)c3n2)cc1	0.5%	21.2%	?	27.2%	39.8µM*	-25.1%
Cc1cc(=O)n2nc(N3CCC(C(=O)Nc4ccc(Br)cc4F)CC3)sc2n1	8.9%	/	/	/	/	/
CCNc1nc(N)c(C(=O)C23CC4CC(CC(C4)C2)C3)s1	3.8%	21.5%	-67.6*	-15.1%	-13.4%	-1.9%
Cc1coc2c1c(C)cc1oc(=O)c(CC(=O)NCCCCCC(=O)O)c(C)c12	6.7%	4.8%	-10.2	12.2%	-6.7%	32.5%
CCn1c(SCC(=O)c2[nH]c(C)c(C(C)=O)c2C)nnc1-c1ccccc1	2.6%	-21.2%	6.0	-3.3%	20µM*	-1.7%
COc1ccc(C(=O)N/C(=C/c2cccnc2)C(=O)N2CCN(C)CC2)cc1OC	-0.4%	4.47µM*	30.7	35.5%	5.3%	0.9%
CCC1CN(C(=O)N2CCC(C(=O)N3CCN(c4cc(C)ccc4C)CC3)CC2)c2ccccc2O1 (centres undefined)	2.1%	/	-22.4	/	/	/
CCCOc1ccc(C2C(C(=O)c3ccco3)=C(O)C(=O)N2CCN2CCOCC2)cc1OC (centres undefined)	4.2%	/	/	/	/	/
CN(C)/C=C/c1onc(-c2ccccc2Cl)c1C#N	-1.3%	-7.1%	-27.6	-1.5%[15.4 µM]	11.2µM*	-0.4%
CCc1ccc2nc3c(c(C(=O)O)c2c1)CCC3	2.0%	12.0%[7.66 µM]	1.1	-9.6%	11.2%	3.1%
CC(=Cc1ccccc1)C(=O)c1ccccc1	/	4.4%	1.2	-2.4%	/	/
